The subject of one assay is Streptococcus suis HE06. Nature of the assay: percent growth relative to DMSO control; higher = less growth inhibition. Conditions: 10 µM; incubation time 18 h. On the procedure:
(§1)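 CLSI broth microdilution: 5x10^4 CFU of Streptococcus suis (strain P1/7 or HE06) incubated with 10 µM Pathogen Box compound in cation-adjusted Mueller Hinton broth, 37 °C, 5% CO2, 18 h. Growth read as OD600 and expressed as percent of the DMSO-treated control (100%); mean ± SD of three independent experiments.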

The subject of the next assay is Streptococcus suis P1/7. Described as above. As to conditions: 10 µM; incubation time 18 h. On the procedure: as §1

± gives the standard deviation.

Take `Cc1cccc(-c2nc(Nc3ccncn3)c3sccc3n2)n1`: the percent growth with Streptococcus suis HE06 worked out at 0.0155 ± 0.027%; in the assay on Streptococcus suis P1/7, 0.888 ± 0.29%.
The like results for `CC1=NN(c2nc3ccccc3s2)C(=O)C1Cc1cccc2ccccc12` (configuration not stated) were, in that order, 0.762 ± 0.8% and 3.74 ± 3.5%.
`COc1ccc(CN2CCOc3ccc(C(C)(O)CN(C)C)cc3C2)cc1C` (configuration not stated): the figures for the percent growth in the assay with Streptococcus suis HE06 and with Streptococcus suis P1/7 were 103 ± 14% and 101 ± 27%, respectively.
For `CN(C)c1cc(NC(=O)Nc2ccccc2)c2ccccc2n1` the same measures were 105 ± 8.6% and 87 ± 34%.
Regarding `N#Cc1ccc(-c2ccc(OCC(N)=O)cc2)cc1`, the percent growth came out at 91.4 ± 11% with Streptococcus suis HE06 and 94.4 ± 35% with Streptococcus suis P1/7.
The like results for `FC(F)(F)c1cnc(Sc2nnc(-c3ccncc3)o2)c(Cl)c1` were, in that order, 94.8 ± 27% and 67.2 ± 20%.
For `CC(C)=CCC/C(C)=C\CNCCNC1C2CC3CC(C2)CC1C3` (configuration not stated) the same measures were 0.0687 ± 0.12% and -0.0282 ± 0.049%.
The like results for `Cc1cc(Cl)ccc1NC(=O)CCc1ccc(S(=O)(=O)NCC(C)C)cc1` were, in that order, 87.8 ± 9.9% and 95.4 ± 17%.
For `Nc1ncnc2c1ncn2C[C@@H](O)[C@@H](O)C(=O)O`, the percent growth with Streptococcus suis HE06 stood at 75.9 ± 17%; with Streptococcus suis P1/7, 87.3 ± 15%.
`COc1cc(Br)cc2cc(C(=O)Nc3cccc(C(F)(F)F)c3)c(=O)oc12`: the percent growth stood at 116 ± 26% in the assay on Streptococcus suis HE06 and 115 ± 52% in the assay on Streptococcus suis P1/7.
The like results for `COc1cccc(-n2nnnc2S(=O)(=O)Cc2ccccc2)c1` were, in that order, 33.8 ± 19% and 64.7 ± 47%.
For `Cc1cc(Nc2ccncc2)n2nc(C)c(-c3ccccc3Cl)c2n1` the same measures were 73.9 ± 22% and 105 ± 37%.
The like results for `O=C([C@@H](c1ccc(Cl)cc1)c1cccnc1)N1CCN(c2ccc(C(F)(F)F)cc2)CC1` were, in that order, 89 ± 10% and 75.6 ± 12%.
For `O=C(N[C@H](Cc1ccccc1)C(=O)Nc1ccccc1N1CCOCC1)c1cccs1`, the values for the percent growth in the assay on Streptococcus suis HE06 and with Streptococcus suis P1/7 were 92.7 ± 9.4% and 85.8 ± 16%, respectively.
`Cc1ccc(S(=O)(=O)n2cc(-c3ccnc(N)c3)c3cc(Br)cnc32)cc1`: the percent growth is 95.2 ± 32% in the assay on Streptococcus suis HE06 and 61.5 ± 15% in the assay with Streptococcus suis P1/7.
For `Cc1cc(C(=O)Nc2cnn(Cc3ccc(Cl)cc3Cl)c2)no1` the same measures were 94.2 ± 5.5% and 97.5 ± 11%.

These data come from the supplement of paper PMC7866885, “A novel bicyclic 2,4-diaminopyrimidine inhibitor of Streptococcus suis dihydrofolate reductase” (PeerJ, 2021).
